Source: PubChem BioAssay AID1117359 (Southern Research Institute, 2015)
Hit rate of the full screen: of about 1,500 compounds, about 460 (31%) were called active.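 How the source made its calls: active means viability at or below 80% at any tested concentration, marking the compound as toxic; inactive means the rest.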 The list is a sample of the results. Entries with a potency or affinity are not part of this list.

Assay: viability loss in THP-1 monocytes – THP-1 cells, cytotoxicity control for Vif-APOBEC3G degradation inhibitor project, dose response (AID 1117359)
Details: THP-1 viability, CellTiter-Glo luminescence, 72 h; series mostly up to 40 µM; viability: at the top concentration

Row | Structure (SMILES) | viability
1 | COc1ccc(OC)c(N2C(=O)[C@@H]3C(c4ccccc4Cl)=NO[C@@H]3C2=O)c1 | 96% (inactive)
2 | CCN(C(=O)CN1CCN(c2ccc(O)cc2)CC1)c1c(N)n(Cc2ccccc2)c(=O)[nH]c1=O | 102% (inactive)
3 | COC1=C(Br)C(=O)c2nc(C)ccc2C1=O | 89.4% (inactive)
4 | CCOc1cccc(=O)c2c(C)n(CC(=O)c3ccccc3)c(C)c12 | 84.6% (inactive)
5 | COc1ccc(CNS(=O)(=O)c2cc(Br)cc3c2N(C(C)=O)C(C)C3)cc1 (centres undefined) | 94.4% (inactive)
6 | Cc1[nH]n(-c2nc(-c3ccccc3F)cc(=O)[nH]2)c(=O)c1CCO | 93.4% (inactive)
7 | COc1cc2ccccc2cc1C(=O)N1CCN(c2ccccc2O)CC1 | 87.3% (inactive)
8 | O=[N+]([O-])c1ccc2c(c1)S(=O)c1ccccc1-2 (centres undefined) | 102% (inactive)
9 | C/C(=N\Nc1ccc([N+](=O)[O-])cc1[N+](=O)[O-])c1cc2c(ccc3ccccc32)oc1=O | 108% (inactive)
10 | CC1=Nc2cccc3cccc(c23)N1 | 97% (inactive)
11 | CCS(=O)(=O)N1CCN(C(=O)c2cccc3ccccc23)CC1 | 91% (inactive)
12 | O=c1c(O)cccc2cc(O)c(O)c(O)c12 | 91.7% (inactive)
13 | CC12CCC(C(=O)Nc3ccc(Br)cn3)(OC1=O)C2(C)C (centres undefined) | 99.9% (inactive)
14 | COc1ccc(S(=O)(=O)N2CCC(C(=O)NCc3cccnc3)CC2)cc1Cl | 96% (inactive)
15 | O=C(Nc1ccc(C(=O)N2CCOCC2)cc1)c1ccccc1[N+](=O)[O-] | 84.2% (inactive)
16 | O/C=c1\ccc2cccc3nc(C(F)(F)F)nc1c23 | 102% (inactive)
17 | Cc1ccc(C)c(NC(=S)NCc2ccccc2)c1 | 95.1% (inactive)
18 | Cc1ccc(C(=O)NNS(=O)(=O)c2ccccc2[N+](=O)[O-])cc1 | 94.8% (inactive)
19 | CN(C)c1ccc(N2C(=O)CSC2=S)cc1 | 104% (inactive)
20 | CC(C)C(C)NC(=O)COc1ccc(S(=O)(=O)N2CCOCC2)cc1Cl (centres undefined) | 95.4% (inactive)
21 | O=C1CC(Nc2ccc(N3CCOCC3)cc2)C(=O)N1CCc1ccccc1 (centres undefined) | 87.8% (inactive)
22 | O=C(CNC(=O)c1ccc(Cl)cc1Cl)OCc1nnc(-c2ccccc2Br)o1 | 95.6% (inactive)
23 | CCOC(=O)/C=C1\SC(C)C(=O)N1CC(=O)N(CCC#N)c1ccccc1 (centres undefined) | 90.8% (inactive)

Row | Structure (SMILES) | viability
24 | CC(C)CC(NC(=O)/C(=C/c1ccco1)NC(=O)c1ccc(Br)o1)C(=O)O (centres undefined) | 101% (inactive)
25 | CCC(C)(C)NC(=O)C(c1ccc(F)cc1)N(Cc1ccco1)C(=O)c1cnccn1 (centres undefined) | 92.5% (inactive)
26 | O=C(CCN1CCN(c2ccccc2)CC1)N/N=C/c1ccc(O)c(O)c1O | 102% (inactive)
27 | O=C(Cc1csc(N2CCOCC2)n1)N/N=C/c1ccc(O)c(O)c1O | 108% (inactive)
28 | CC1CCCN(CC(O)CN2CCN(CC(O)CN3CCCC(C)C3)C(C)C2)C1 (centres undefined) | 101% (inactive)
29 | COC(=O)c1ccccc1NC(=O)CCS(=O)(=O)c1ccc(Br)cc1 | 87.6% (inactive)
30 | COc1cccc(NC(=O)CN(C)C(=O)CCCc2nc3ccccc3s2)c1 | 101% (inactive)
31 | COC(=O)C1=C(O)/C(=C\c2ccc(CNC(=O)C(=O)Nc3ccc(C)c(C)c3)o2)N=C1C | 95.5% (inactive)
32 | Cc1cn(C2CCCCO2)c(=O)[nH]c1=O (centres undefined) | 107% (inactive)
33 | CC(=C\c1ccco1)/C=C1/SC(=S)N(CC(=O)O)C1=O | 110% (inactive)
34 | O=C(CCCN1C(=O)/C(=C\c2ccco2)SC1=S)Nc1ccc2ccccc2c1 | 80.9% (inactive)
35 | COc1ccc(NC(=O)c2cccnc2C(=O)O)c(OC)c1 | 103% (inactive)
36 | COC(=O)c1ccccc1NC(=O)CNC(=O)c1ccc(OC)cc1 | 82.8% (inactive)
37 | O=C(O)c1c2c(nc3ccc(Cl)cc13)CCC2 | 99.5% (inactive)
38 | COc1ccc(CNC(=O)c2sc3nc4c(c(C(F)(F)F)c3c2N)CCC4)cc1OC | 96.3% (inactive)
39 | Cc1ccc(C(c2nnnn2CC2CCCO2)N2CCN(C)CC2)cc1 (centres undefined) | 107% (inactive)
40 | O=[N+]([O-])c1cc2oc3c(c2c(C=NCc2ccncc2)c1O)CCCC3 | 110% (inactive)
41 | COc1cc2c3c(c1OC)C1(C=CC(=O)C=C1)CC3N(C(=O)CCC(=O)O)CC2 (centres undefined) | 103% (inactive)
42 | O=C(CCCCl)Nc1nc(-c2ccc3c(c2)OCCO3)cs1 | 98.4% (inactive)
43 | COc1ccc(OC)c(N/C(C)=C/C(=O)c2ccc(C)o2)c1 | 89.8% (inactive)
44 | COc1ccc(O)c(N)c1 | 99.5% (inactive)
45 | Oc1ccc(-c2cn3c(n2)SCC3)cc1O | 97.9% (inactive)
46 | CCCCCC#CCC#CCC#CCC#CCCCC(=O)O | 83% (inactive)

Row | Structure (SMILES) | viability
47 | CC(=O)Nc1cccc(-c2cc(-c3c(Cl)cccc3Cl)no2)c1 | 95.7% (inactive)
48 | COc1ccc(NC(=O)/C=C/c2ccc(S(=O)(=O)N3CCOCC3)cc2)cc1 | 97.8% (inactive)
49 | Cc1cc(-c2n[nH]c(=S)n2/N=C/C=C/c2ccco2)n[nH]1 | 108% (inactive)
50 | COc1ccc(C)cc1NC(=O)COC(=O)CCC(=O)c1cccs1 | 106% (inactive)
51 | N#Cc1ccccc1CN1C(=O)S/C(=C/c2cccn2-c2ccc(C(=O)O)cc2)C1=O | 109% (inactive)
52 | O=C(NCC(c1ccco1)N1CCCC1)c1cccc(S(=O)(=O)N2CCCCC2)c1 (centres undefined) | 89.7% (inactive)
53 | COc1cc(C(C2C(=O)CC(C)(C)CC2=O)C2C(=O)CC(C)(C)CC2=O)cc(OC)c1OC | 96% (inactive)
54 | O=C(NC1CC1)c1cc(-c2ccco2)nc2ccccc12 | 87.3% (inactive)
55 | COCCNC(=O)Nc1ccc2nc(-c3ccco3)c(-c3ccco3)nc2c1 | 114% (inactive)
56 | CC(C)CN(C(=O)CN1CCN(S(=O)(=O)c2ccccc2)CC1)c1c(N)n(CC(C)C)c(=O)[nH]c1=O | 118% (inactive)
57 | COC(=O)[C@@]1(Cc2ccc(OC)cc2)[C@H]2c3cc(C(=O)N(C)C)n(C[C@H](O)CO)c3C[C@H]2CN1C(=O)c1ccccc1 | 83.2% (inactive)
58 | Cc1nc(C)c(C(=O)Nc2nc3c(C)cccc3s2)o1 | 92.6% (inactive)
59 | O=C(Nc1nnc(C2CC2)s1)c1ccc(S(=O)(=O)c2ccccc2)cc1 | 94.8% (inactive)
60 | S=c1[nH]nc(COc2ccc(Cl)cc2)o1 | 103% (inactive)
61 | CCCCCCNS(=O)(=O)c1ccccc1Br | 87% (inactive)
62 | Clc1ncnc2scc(-c3ccccc3)c12 | 84.7% (inactive)
63 | Nc1ccc(S(=O)(=O)c2cc(O)c3ccccc3c2O)cc1 | 89.9% (inactive)
64 | CCOC(=O)/C(C#N)=C/c1c(OCC)n(CC)c2ccccc12 | 91.8% (inactive)
65 | COc1ccc(CCN2C(=O)CC(Nc3ccc(N4CCOCC4)cc3)C2=O)cc1OC (centres undefined) | 96.4% (inactive)
66 | O=C1CCC(CCC(=O)N2CCCC(C(=O)c3ccc4c5c(cccc35)CC4)C2)=NN1 (centres undefined) | 81.3% (inactive)
67 | Nc1cc(N)c(OCC(F)(F)F)cc1OCC(F)(F)F | 98.8% (inactive)
68 | CC(=O)c1ccc2c(c1)C1C=CCC1C(c1ccncc1)N2 (centres undefined) | 86.5% (inactive)
69 | Cc1cccc(Cc2nnc(CCC(=O)N(C)C3CCOC3)o2)c1 (centres undefined) | 95.4% (inactive)
